Data taken from PubChem BioAssay (NCI).
Compounds without any hit were thinned out: in the full panel of roughly 79,000, 15% have a hit. A number with no mark means an inactive call. Active and inactive are the calls of the source. Cut-off read from the data, not from the text of the source: active = growth inhibition above about 70%; inactive = the rest. *1 amine or outer side, *2 acyl side, *3 side chain or, on linkers, in order; H or OH if unused. Where a SMILES comes first, the peptide text is derived from it. Bridges are numbered along the chain shown (N, C = ends). [ ]: non-standard residue; d: D form. The star is where a group is joined. ξ: configuration not given here. ξOrn(4,5-diOH) = O=C(C(CC(O)C(O)N[*:3])N[*:1])[*:2]; ξhTyr(βξ-OH,γξ-OH) = NC(C(=O)O)C(O)C(O)c1ccc(O)cc1; ξPro(3ξ-OH,4ξ-Me) = CC1CNC(C(=O)O)C1O; X1 = CCCCC/C=C/C/C=C\CCCCCCCC(=O)*; Hyp = O=C(O)[CH]1C[CH](O)CN1

Key:
[1] = NCI Yeast Anticancer Drug Screen. Data for the rad50 strain (AID 155);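 note: 0% = growth of vehicle-only cultures of the same strain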; settings: S. cerevisiae rad50 strain growth inhibition, active compounds read high
Summary of the method: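 Compounds were tested on a yeast strain with an engineered DNA damage repair alteration; the reported value is growth inhibition normalised to vehicle treatment.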

[2] = NCI Yeast Anticancer Drug Screen. Data for the mec2-1 strain (AID 157); settings: S. cerevisiae mec2-1 strain, active compounds read high
Summary of the method: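 Mutant yeast (mec2-1) grown with compound; growth inhibition relative to vehicle control reported.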

[3] = NCI Yeast Anticancer Drug Screen. Data for the sgs1 mgt1 strain (AID 161);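 note: 0% = growth of cultures given vehicle only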; settings: S. cerevisiae sgs1 mgt1 strain, active compounds read high
Summary of the method: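 Growth of a repair-deficient yeast mutant was monitored after compound treatment and expressed as inhibition relative to vehicle-treated cultures.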

[4] = NCI Yeast Anticancer Drug Screen. Data for the cln2 rad14 strain (AID 165);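 note: 0% = growth equal to vehicle treated cultures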; settings: S. cerevisiae cln2 rad14 strain, active compounds read high
Summary of the method: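 Readout is yeast growth inhibition versus vehicle-treated controls, using a strain with cln2 and rad14 alterations exposed to compound.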

[5] = NCI Yeast Anticancer Drug Screen. Data for the bub3 strain (AID 167); settings: S. cerevisiae bub3 mutant strain, active compounds read high
Summary of the method: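 Growth of a checkpoint-deficient yeast mutant is measured after compound exposure. Values represent inhibition relative to vehicle.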

[6] = NCI Yeast Anticancer Drug Screen. Data for the mlh1 rad18 strain (AID 175); settings: S. cerevisiae mlh1 rad18 strain growth inhibition, active compounds read high
Summary of the method: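 Genetically defined yeast (DNA repair-deficient) exposed to compounds; growth inhibition determined relative to vehicle.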

[7] = at 5.0 µM (retest, dose inferred, filed as 0.5)
[8] = at 50.0 µM (retest, dose inferred, filed as 5.0)

| SMILES | growth inhibition [1, 7] | growth inhibition [1, 8] | growth inhibition ([1]; at 50.0 µM) | growth inhibition [2, 7] [%] | growth inhibition [2, 8] | growth inhibition ([2]; at 50.0 µM) | growth inhibition [3, 7] [%] | growth inhibition [3, 8] | growth inhibition ([3]; at 50.0 µM) | growth inhibition [4, 7] [%] | growth inhibition [4, 8] | growth inhibition ([4]; at 50.0 µM) | growth inhibition [5, 7] [%] | growth inhibition [5, 8] | growth inhibition ([5]; at 50.0 µM) | growth inhibition [6, 7] | growth inhibition [6, 8] | growth inhibition ([6]; at 50.0 µM) |
| --- | --- | --- | --- | --- | --- | --- | --- | --- | --- | --- | --- | --- | --- | --- | --- | --- | --- | --- |
| CCCCCCCCCCOC(=O)c1ccccn1 | -6% | 93% (active) | 34.1% | -3 | 94% (active) | 42.7% | -3 | 60% | 37.5% | -3 | 75% (active) | 17.2% | 0 | 80% (active) | 43.2% | -2% | 83% (active) | 62.5% |
| CN(C)C=NCCNc1ccc([N+](=O)[O-])cn1 | -154% | -166% | 4.4% | -49 | -57% | 4.2% | -62 | -66% | -6.6% | -46 | -59% | 24.5% | -70 | -77% | 19.8% | -139% | -120% | 3.6% |
| Cc1ccc2c(C3Cc4ccccc4N3C(=O)/C=C\C(=O)O)c(C)[nH]c2c1 (configuration not stated) | 23% | 85% (active) | 87.5% (active) | 24 | 91% (active) | 88.7% (active) | 37 | 89% (active) | 92.7% (active) | 27 | 82% (active) | 90.1% (active) | 35 | 90% (active) | 90.6% (active) | 39% | 95% (active) | 89.1% (active) |
| O=C(/C=C/c1cc(O)c(O)cc1O)OCCc1ccccc1 | 17% | 50% | 47.1% | 16 | 61% | 75.5% (active) | 20 | 64% | 69.8% | 32 | 33% | 53.7% | 25 | 68% | 66% | 21% | 75% (active) | 68.5% |
| COc1ccc2c(c1)n([O-])c1cc(C#N)ccc1[n+]2=O | 94% (active) | 97% (active) | 96.1% (active) | 50 | 97% (active) | 45.6% | 41 | 80% (active) | 35.9% | 17 | 59% | -11.7% | 33 | 87% (active) | 44.9% | 73% (active) | 96% (active) | 28.6% |
| Cc1cc(N=Nc2ccccc2C)c(N)cc1N | -12% | 56% | 99.2% (active) | -11 | 97% (active) | 99.2% (active) | 4 | 90% (active) | 99.5% (active) | -27 | 40% | 98.3% (active) | -14 | 86% (active) | 99.3% (active) | -13% | 90% (active) | 99.5% (active) |
| CCOC(CCl)Oc1c(C(C)C)cc(C(C)C)c(Cl)c1C (configuration not stated) | 0% | 20% | 97.5% (active) | -1 | 57% | 96.7% (active) | 1 | 49% | 97.7% (active) | 4 | 26% | 96.7% (active) | -3 | 19% | 97.3% (active) | -1% | 27% | 95% (active) |
| COc1ccc(CC2c3cc4c(cc3CCN2C)OCO4)c(C=O)c1OC (configuration not stated) | -2% | -4% | 82% (active) | -1 | -1% | 86.7% (active) | -1 | -3% | 83.3% (active) | -4 | -11% | 84.7% (active) | -2 | 1% | 57.3% | -2% | -4% | -38.8% |
| O=C(Nc1ccc(Cl)cc1)c1cccc([N+](=O)[O-])c1O | 9% | 13% | 32.8% | 5 | 11% | -8.45% | 8 | 11% | 70.8% (active) | -3 | 34% | -22% | 6 | 10% | -5% | 7% | 16% | 11.2% |
| Cc1ccc(C(=O)C(CN(C)C)CN(C)C)cc1C | 29% | 83% (active) | 87.6% (active) | 12 | 90% (active) | 90.2% (active) | 9 | 88% (active) | 90.1% (active) | 24 | 51% | 58.1% | 20 | 94% (active) | 87.5% (active) | 14% | 91% (active) | 87.8% (active) |
| C=C(CN1CCCC1)C(=O)c1ccc(OC)cc1 | -6% | 22% | 3.25% | 7 | 65% | 73% (active) | -8 | 55% | 44.4% | 31 | 81% (active) | -20.4% | -6 | 54% | -12% | 4% | 71% (active) | 46.6% |
| Cc1c(N)ccc(O)c1C | 1% | 46% | 87.7% (active) | -1 | 30% | 90.9% (active) | -2 | 37% | 43.2% | -3 | 17% | 86.3% (active) | 1 | 41% | 96.8% (active) | 1% | 35% | 96.6% (active) |
| Cc1ccc2nc(N/N=C/c3cccc(C)n3)cc(C)c2c1 | 8% | 62% | 89.3% (active) | -2 | 37% | 21.2% | 6 | 80% (active) | 89.8% (active) | -8 | 61% | 74.9% (active) | -11 | 57% | 73.1% (active) | 4% | 64% | 84.3% (active) |
| Cc1cc(C)nc(NS(=O)(=O)c2ccc(Nc3c4ccccc4nc4c(C(=O)NC(CO)(CO)CO)cccc34)cc2)n1 | -11% | 26% | 81.8% (active) | 4 | -2% | -6.1% | 0 | -8% | 4.9% | 39 | -2% | 42.4% | 4 | 12% | 4.45% | -3% | 4% | -8.4% |
| O=C(CCCN1CCC2(CC1)CC(c1ccccc1)OC2=O)c1ccc(F)cc1 (configuration not stated) | 48% | 76% (active) | 86.3% (active) | 33 | 65% | 87.9% (active) | 44 | 87% (active) | 94.7% (active) | 41 | 84% (active) | 89.8% (active) | 39 | 90% (active) | 95.2% (active) | 34% | 63% | 95.9% (active) |
| NS(=O)(=O)c1ccc(Nc2c3ccccc3nc3c(C(=O)NC(CO)(CO)CO)cccc23)cc1 | -14% | 24% | 18.9% | -11 | -10% | -1% | -5 | -13% | 15.3% | 25 | -10% | 45.5% | -9 | -8% | 12.9% | -14% | 9% | 15.9% |
| Cc1ccc(S(=O)(=O)Oc2ccc(C(C)(C)C)cc2Cl)cc1 | -8% | -11% | -5.5% | -22 | -25% | 2% | 11 | 3% | 9.35% | -3 | -3% | -7.7% | 1 | -1% | 11.4% | 20% | 0% | 14.4% |
| CCc1nc2ccc(N=NN(C)C)cc2[nH]1 | 21% | 73% (active) | 84.5% (active) | 19 | 80% (active) | 92% (active) | 18 | 96% (active) | 74.2% (active) | 22 | 87% (active) | 88.1% (active) | 18 | 97% (active) | 88.5% (active) | 24% | 91% (active) | 91.3% (active) |
| CCCCC/C=C/C/C=C\CCCCCCCC(=O)NC1CC(O)C(O)NC(=O)C2C(O)C(C)CN2C(=O)C(C(C)O)NC(=O)C(C(O)C(O)c2ccc(O)cc2)NC(=O)C2CC(O)CN2C(=O)C(C(C)O)NC1=O (stereo not drawn) (X1-[ξOrn(4,5-diOH)]T[Hyp][ξhTyr(βξ-OH,γξ-OH)]T[ξPro(3ξ-OH,4ξ-Me)]; lactam 1-C; configuration not given here) | 3% | 93% (active) | 89% (active) | 51 | 98% (active) | 90.8% (active) | 51 | 93% (active) | 90.3% (active) | 9 | 95% (active) | 83.8% (active) | 11 | 97% (active) | 89.9% (active) | 40% | 96% (active) | 88.6% (active) |
